{"source": "paper PMC5540273", "about": "(PLoS ONE, 2017);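 also: KINOMEscan kinase panel screen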", "data": [{"test_system": "CDK4-cyclinD1", "conditions": "concentration: 1 μM, replicates: in singlicate; n = 1", "units": {"%Inh": "%"}, "values": [{"smiles": "COc1cc(Nc2ncc3c(C)nc(-c4cc5ccccc5[nH]4)n3n2)cc(OC)c1OC", "note": "[GW869516]", "%Inh": 22}, {"smiles": "Cc1ccc(C)c(NC(=O)NC2CCN(c3ccnc(Nc4ccc(F)cc4)n3)C2)c1", "note": "(stereo not drawn) [GSK1379720]", "%Inh": 37}, {"smiles": "c1ccc(Oc2ccc(Nc3ccnc4cc(-c5ccc(CNCCN6CCOCC6)o5)ccc34)cc2)nc1", "note": "[GW567145]", "%Inh": 38}, {"smiles": "COc1cc(Nc2nccc(-c3c(-c4cccc(NC(=O)c5c(F)cccc5F)c4)nn4ncccc34)n2)cc(OC)c1OC", "note": "[GSK327238]", "%Inh": 0}, {"smiles": "COc1cc(Nc2nccc(N3CCC(NC(=O)Nc4cccc(C(C)=O)c4)C3)n2)cc(OC)c1OC", "note": "(stereo not drawn) [GSK1379753]", "%Inh": 0}, {"smiles": "Cl.Cl.NCC(NCc1ccc(-c2ccnc3[nH]ccc23)s1)c1ccccc1", "note": "(stereo not drawn) [GSK1321565]", "%Inh": 5}, {"smiles": "Oc1cc(Nc2ccnc3cc(I)ccc23)ccc1F", "note": "[GW552771]", "%Inh": 11}, {"smiles": "Cc1ccc(C(=O)Nc2ccc(Nc3ccnc4cc(-c5nccs5)ccc34)cc2O)cc1.Cl", "note": "[GW494702]", "%Inh": 39}, {"smiles": "C[C@@H]1CC[C@@H](C(=O)Nc2ccccc2)CN1c1cc(-c2ccc3c(N)n[nH]c3c2)nc(N)n1", "note": "[GSK2286062]", "%Inh": 0}, {"smiles": "Nc1ncc(-c2cccnc2)c2scc(-c3ccc4c(c3)CCN4C(=O)Cc3ccccc3)c12", "note": "[GSK683281]", "%Inh": 0}, {"smiles": "Cl.c1ccc(-c2ccc3c(Nc4ccc5[nH]ccc5c4)ccnc3c2)nc1", "note": "[GW440138]", "%Inh": 27}, {"smiles": "CCn1c(-c2nonc2N)nc2c(C#CC(C)(C)O)nc(OC[C@H](N)c3ccccc3)cc21", "note": "[GSK943949]", "%Inh": 0}, {"smiles": "Cn1cc(-c2ccc3c(c2)CCN3C(=O)Cc2cccc(F)c2)c2c(N)ncnc21", "note": "[GSK2603358]", "%Inh": 2}, {"smiles": "O=C(Nc1cccc(-c2nn3ncccc3c2-c2ccnc(Nc3ccccc3)n2)c1)c1c(F)cccc1F", "note": "[GSK198271]", "%Inh": 0}, {"smiles": "COc1cc(Nc2nccc(-c3c(-c4cccc(NC(=O)c5c(F)cccc5F)c4)nn4ccccc34)n2)cc(OC)c1OC", "note": "[GSK323521]", "%Inh": 0}, {"smiles": "FC(F)(F)c1ccc(/C=C/c2cncnc2Nc2ccc3[nH]c(Cc4ccccc4)nc3c2)cc1", "note": "[GW709199]", "%Inh": 23}, {"smiles": "CC(C)(C)c1ccc2nccc(Nc3cccc(O)c3)c2c1", "note": "[GW856795]", "%Inh": 55}, {"smiles": "CCc1ccc(-c2ccc3c(c2)-c2c(cnn2C)S(=O)(=O)N3C)cc1", "%Inh": 3}, {"smiles": "COc1cccc(C2=C(Nc3ccc(Cl)c(C(=O)O)c3)C(=O)NC2=O)c1", "note": "[SB-390769]", "%Inh": 7}, {"smiles": "NCCCC(NC(=O)c1cc(Br)c(-c2ccnc3[nH]ccc23)s1)c1ccccc1.O=C(O)C(F)(F)F.O=C(O)C(F)(F)F", "note": "(stereo not drawn) [GSK1287544]", "%Inh": 0}, {"smiles": "COC(=O)Nc1nc2ccc(Oc3ccc(NC(=O)Nc4cc(C(F)(F)F)ccc4F)cc3)cc2n1C.Cl", "note": "[GW692089]", "%Inh": 46}, {"smiles": "CC(C)c1nc(-c2cccc(NS(=O)(=O)c3c(F)cccc3F)c2F)c(-c2ccnc(Nc3ccc(N4CCOCC4)nc3)n2)s1", "note": "[GSK2008607]", "%Inh": 65}, {"smiles": "COCCOCCOc1cc2ncc3c4ccc(C#N)cc4[nH]c3c2cc1OC", "%Inh": 0}, {"smiles": "Fc1ccc(-c2ncn(C3CCNCC3)c2-c2ccnc(Oc3ccc(-c4ccccc4)cc3)n2)cc1", "note": "[SB-245391]", "%Inh": 0}, {"smiles": "c1ccc(-c2cnc3nccnn23)cc1", "note": "[AH20685]", "%Inh": 0}, {"smiles": "COc1cccc(-c2ccc3c(NC(=O)C4CC4)n[nH]c3n2)c1", "note": "[SB-710903]", "%Inh": 61}]}, {"test_system": "CDK4-cyclinD3", "conditions": "concentration: 1 μM, replicates: in singlicate; n = 1", "units": {"%Inh": "%"}, "values": [{"smiles": "COc1cccc(C(=O)Nc2cccc(Oc3ccc4nc(NC(=O)C5CC5)cn4n3)c2)c1", "%Inh": 0}, {"smiles": "Cl.Cl.NCC(NC(=O)c1cc(-c2ccccc2)c(-c2ccnc3[nH]ccc23)s1)c1ccccc1", "note": "(stereo not drawn) [GSK1321561]", "%Inh": 0}, {"smiles": "CC(=O)Nc1nc2cnc(Nc3cc(NC(=O)c4cccc(C5(C#N)CC5)c4Cl)ccc3C)nc2s1", "%Inh": 0}, {"smiles": "COc1cccc(NC(=O)NC2CCN(c3ccnc(Nc4cc(OC)c(OC)c(OC)c4)n3)C2)c1", "note": "(stereo not drawn) [GSK1379763]", "%Inh": 0}, {"smiles": "COc1cc2c(cc1OCCN1CCNCC1)ncc1c3ccc(C#N)cc3[nH]c21", "%Inh": 0}, {"smiles": "CSc1cccc2c(-c3ccncn3)c(-c3ccc(F)cc3)nn12", "note": "[GW514786]", "%Inh": 0}, {"smiles": "Cn1cc(-c2ccc3c(c2)CCN3C(=O)Cc2cccc(Cl)c2)c2c(N)ncnc21", "note": "[GSK2606590]", "%Inh": 0}, {"smiles": "CCS(=O)(=O)c1ccc(OC)c(Nc2nccc(-c3c(-c4cccc(NC(=O)c5c(F)cccc5F)c4)nn4ncccc34)n2)c1", "note": "[GSK326180]", "%Inh": 12}, {"smiles": "CCn1c(-c2nonc2N)nc2c(C#CC(C)(C)O)ncc(OCCCCN)c21.O=C(O)C(F)(F)F.O=C(O)C(F)(F)F", "note": "[GSK507274]", "%Inh": 0}, {"smiles": "O=C(Nc1cccc(-c2nn3ccccc3c2-c2ccnc(Nc3cccc(C(F)(F)F)c3)n2)c1)c1c(F)cccc1F", "note": "[GSK292658]", "%Inh": 0}, {"smiles": "CN(c1ccc(NC(=O)Nc2cc(C(F)(F)F)ccc2F)cc1)c1ccnc(Nc2ccc(S(N)(=O)=O)cc2)n1", "note": "[GW809893]", "%Inh": 5}, {"smiles": "COc1cc(Nc2ncc3c(C)nc(-c4cc5ccccc5[nH]4)n3n2)cc(OC)c1OC", "note": "[GW869516]", "%Inh": 0}, {"smiles": "Cc1ccc(C)c(NC(=O)NC2CCN(c3ccnc(Nc4ccc(F)cc4)n3)C2)c1", "note": "(stereo not drawn) [GSK1379720]", "%Inh": 0}, {"smiles": "c1ccc(Oc2ccc(Nc3ccnc4cc(-c5ccc(CNCCN6CCOCC6)o5)ccc34)cc2)nc1", "note": "[GW567145]", "%Inh": 0}, {"smiles": "COc1cc(Nc2nccc(-c3c(-c4cccc(NC(=O)c5c(F)cccc5F)c4)nn4ncccc34)n2)cc(OC)c1OC", "note": "[GSK327238]", "%Inh": 97.4}, {"smiles": "COc1cc(Nc2nccc(N3CCC(NC(=O)Nc4cccc(C(C)=O)c4)C3)n2)cc(OC)c1OC", "note": "(stereo not drawn) [GSK1379753]", "%Inh": 0}, {"smiles": "Cl.Cl.NCC(NCc1ccc(-c2ccnc3[nH]ccc23)s1)c1ccccc1", "note": "(stereo not drawn) [GSK1321565]", "%Inh": 0}, {"smiles": "Oc1cc(Nc2ccnc3cc(I)ccc23)ccc1F", "note": "[GW552771]", "%Inh": 0}, {"smiles": "Cc1ccc(C(=O)Nc2ccc(Nc3ccnc4cc(-c5nccs5)ccc34)cc2O)cc1.Cl", "note": "[GW494702]", "%Inh": 0}, {"smiles": "C[C@@H]1CC[C@@H](C(=O)Nc2ccccc2)CN1c1cc(-c2ccc3c(N)n[nH]c3c2)nc(N)n1", "note": "[GSK2286062]", "%Inh": 0}, {"smiles": "Nc1ncc(-c2cccnc2)c2scc(-c3ccc4c(c3)CCN4C(=O)Cc3ccccc3)c12", "note": "[GSK683281]", "%Inh": 0}, {"smiles": "Cl.c1ccc(-c2ccc3c(Nc4ccc5[nH]ccc5c4)ccnc3c2)nc1", "note": "[GW440138]", "%Inh": 0}, {"smiles": "CCn1c(-c2nonc2N)nc2c(C#CC(C)(C)O)nc(OC[C@H](N)c3ccccc3)cc21", "note": "[GSK943949]", "%Inh": 8}, {"smiles": "Cn1cc(-c2ccc3c(c2)CCN3C(=O)Cc2cccc(F)c2)c2c(N)ncnc21", "note": "[GSK2603358]", "%Inh": 0}, {"smiles": "O=C(Nc1cccc(-c2nn3ncccc3c2-c2ccnc(Nc3ccccc3)n2)c1)c1c(F)cccc1F", "note": "[GSK198271]", "%Inh": 0}, {"smiles": "COc1cc(Nc2nccc(-c3c(-c4cccc(NC(=O)c5c(F)cccc5F)c4)nn4ccccc34)n2)cc(OC)c1OC", "note": "[GSK323521]", "%Inh": 0}, {"smiles": "FC(F)(F)c1ccc(/C=C/c2cncnc2Nc2ccc3[nH]c(Cc4ccccc4)nc3c2)cc1", "note": "[GW709199]", "%Inh": 0}, {"smiles": "CC(C)(C)c1ccc2nccc(Nc3cccc(O)c3)c2c1", "note": "[GW856795]", "%Inh": 0}, {"smiles": "CCc1ccc(-c2ccc3c(c2)-c2c(cnn2C)S(=O)(=O)N3C)cc1", "%Inh": 3}, {"smiles": "COc1cccc(C2=C(Nc3ccc(Cl)c(C(=O)O)c3)C(=O)NC2=O)c1", "note": "[SB-390769]", "%Inh": 100}, {"smiles": "NCCCC(NC(=O)c1cc(Br)c(-c2ccnc3[nH]ccc23)s1)c1ccccc1.O=C(O)C(F)(F)F.O=C(O)C(F)(F)F", "note": "(stereo not drawn) [GSK1287544]", "%Inh": 2}, {"smiles": "COC(=O)Nc1nc2ccc(Oc3ccc(NC(=O)Nc4cc(C(F)(F)F)ccc4F)cc3)cc2n1C.Cl", "note": "[GW692089]", "%Inh": 0}, {"smiles": "CC(C)c1nc(-c2cccc(NS(=O)(=O)c3c(F)cccc3F)c2F)c(-c2ccnc(Nc3ccc(N4CCOCC4)nc3)n2)s1", "note": "[GSK2008607]", "%Inh": 93.6}, {"smiles": "COCCOCCOc1cc2ncc3c4ccc(C#N)cc4[nH]c3c2cc1OC", "%Inh": 39}, {"smiles": "Fc1ccc(-c2ncn(C3CCNCC3)c2-c2ccnc(Oc3ccc(-c4ccccc4)cc3)n2)cc1", "note": "[SB-245391]", "%Inh": 34}, {"smiles": "c1ccc(-c2cnc3nccnn23)cc1", "note": "[AH20685]", "%Inh": 0}, {"smiles": "COc1cccc(-c2ccc3c(NC(=O)C4CC4)n[nH]c3n2)c1", "note": "[SB-710903]", "%Inh": 15}]}]}
